According to PubChem BioAssay (NCI):
Compounds without any hit were thinned out: in the full panel of roughly 79,000, 15% have a hit. Values without a mark were called inactive. Active and inactive are the calls of the source. Cut-off read from the data, not from the text of the source: active = growth inhibition above about 70%; inactive = the rest.

Tests used:
[1] = NCI Yeast Anticancer Drug Screen. Data for the rad50 strain (AID 155);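 note: 0% = growth of vehicle-only cultures of the same strain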; settings: S. cerevisiae rad50 strain growth inhibition; at 50.0 µM; hits give high values
In short: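 Cells are treated with compound, grown, and their growth is then scored against vehicle-only cultures of the same repair-deficient yeast strain.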

[2] = NCI Yeast Anticancer Drug Screen. Data for the mec2-1 strain (AID 157); settings: S. cerevisiae mec2-1 strain, at 50.0 µM, hits give high values
In short: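 Yeast mec2-1 mutant treated with compound. Readout: growth inhibition vs vehicle controls.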

[3] = NCI Yeast Anticancer Drug Screen. Data for the sgs1 mgt1 strain (AID 161);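 note: 0% = growth of cultures given vehicle only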; settings: S. cerevisiae sgs1 mgt1 strain, at 50.0 µM, hits give high values
In short: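 Genetically altered yeast, compound exposure, growth inhibition relative to vehicle.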

[4] = NCI Yeast Anticancer Drug Screen. Data for the cln2 rad14 strain (AID 165);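 note: 0% = growth equal to vehicle treated cultures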; settings: S. cerevisiae cln2 rad14 strain, at 50.0 µM, hits give high values
In short: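 cln2 rad14 yeast strain; compound exposure; growth inhibition read vs vehicle controls.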

[5] = NCI Yeast Anticancer Drug Screen. Data for the bub3 strain (AID 167); settings: S. cerevisiae bub3 mutant strain, at 50.0 µM, hits give high values
In short: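 Part of a panel of yeast mutants defective in DNA damage repair or cell cycle regulation. Each strain is grown with compound, and inhibition is calculated relative to solvent-treated cultures.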

[6] = NCI Yeast Anticancer Drug Screen. Data for the mlh1 rad18 strain (AID 175); settings: S. cerevisiae mlh1 rad18 strain growth inhibition; at 50.0 µM; hits give high values
In short: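 Yeast w/ defined DNA-repair lesions; compound exposure; growth vs vehicle controls → % inhibition.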

SMILES	growth inhibition [1]	growth inhibition [2]	growth inhibition [3]	growth inhibition [4]	growth inhibition [5]	growth inhibition [6]
O=[N+]([O-])c1cccc(/C=[N+](\[O-])c2ccccc2)c1	-3.45%	8.2%	13%	-38.6%	-16.9%	0.6%
CCC1(C)C(=O)C(C)(CC)C1=O (stereo unspecified)	23.6%	20.6%	21.4%	0.6%	20%	6.85%
CC(=O)OCc1ccc(Cl)cc1Cl	3.65%	-2.9%	7.25%	7.4%	-33.4%	-12.2%
O=C(NO)c1ccc([N+](=O)[O-])cc1	58.2%	31.1%	46.3%	7.05%	17.8%	22.2%
COc1ccc(-c2c(C(C)=O)c(-c3ccccc3)n(C3OC(COC(C)=O)C(OC(C)=O)C(OC(C)=O)C3OC(C)=O)c(=S)c2C#N)cc1 (stereo unspecified)	-17.7%	-25.9%	-26.1%	7.85%	0.75%	-36.2%
COc1ccc(/C=C/C(=O)c2sc(N)nc2C)cc1	26.5%	-5.55%	-0.4%	24.6%	3.95%	13.6%
CN(C)Cc1c[nH]c2nc[nH]c(=O)c12	-1.3%	-31.4%	-31.4%	6%	-9.5%	-16.4%
NN1C(=O)Cc2ccc(Cl)cc21	9.1%	-0.7%	-2.9%	-33.5%	-3.15%	2.1%
C=Cc1cccc([N+](=O)[O-])c1	15.8%	-0.15%	6.6%	16.5%	19.6%	-3.7%
CN(C)Cc1ccccc1C=C(c1ccccc1)c1ccccc1	3.05%	0.65%	-6.2%	-37.9%	0.55%	-9.8%
COc1ccc(C(C)(C)C#N)cc1	-20.7%	13.6%	-5.95%	-12.8%	-10.6%	31.6%
C#CCNC(=O)NCCCC(NC(C)=O)C(=O)NCc1ccccc1 (stereo unspecified)	41%	-12.2%	-4.65%	32.1%	-5.75%	-8.15%
CC(C)c1cccc2ccccc12	2.85%	0.2%	-2.9%	-13.8%	-4.7%	13.4%
C=C1CC/C=C(\C)C(=O)C(O)C2C1CC2(C)C (stereo unspecified)	14.9%	-13.7%	67.2%	16.4%	23.9%	78.8% (active)
O=C(O)/C=C/C(=O)Nc1ccccc1Cl	10.4%	29.6%	48.9%	0%	42.2%	21%
CCOCCC(=N)OCC	11.2%	-4.7%	7.9%	9.45%	4.2%	13.6%
Cc1cc(C)cc(O)c1	-9.4%	-12.8%	-42%	-13.2%	-14.8%	-1.7%
CC(Cl)(CCC(Cl)C(C)(C)Cl)C(=O)CBr (stereo unspecified)	89% (active)	92.7% (active)	92.8% (active)	91.3% (active)	92.3% (active)	93.2% (active)
CN(C(=O)C12C3C4C1C1C2C3C41C#N)C(C)(C)C (stereo unspecified)	20.6%	6.15%	2.5%	11.2%	20.5%	19.6%
COc1cc(/C=C\c2ccc(SC)cc2)cc(OC)c1OC	26.4%	20.6%	28.9%	15.3%	16.8%	-57.9%
CC(=O)NNC(=S)N/C=C(\C#N)S(=O)(=O)c1ccc(C)cc1	-44.5%	-26.4%	-35.5%	-61.3%	-25.8%	-37.6%

SMILES	growth inhibition [1]	growth inhibition [2]	growth inhibition [3]	growth inhibition [4]	growth inhibition [5]	growth inhibition [6]
FC(F)(F)c1ccc2nc[nH]c2c1	5.3%	-10.2%	-3.15%	-10.4%	9.6%	6.95%
CCCCCCC1OCC(C)([N+](=O)[O-])CO1 (stereo unspecified)	13.9%	-8.8%	-1.1%	-28.8%	-12.6%	5.65%
CCOC(=O)N1C2C=C(C)C(ON2C(=O)c2ccccc2)C2C(C)C(=O)N21 (stereo unspecified)	-3.8%	-10.7%	-5.8%	18.1%	-17.5%	-13.4%
O=C(Nc1ccc(Cl)cc1)P(=O)(O)c1ccccc1	-11.8%	-0.95%	-23.1%	-26.8%	-16.8%	18.1%
COc1nc(Cl)cc2nc(Cl)cn12	3.4%	9.35%	-3.65%	9.55%	-11.8%	2.55%
CCOC(=O)C1=NN(c2ccccc2)C(=O)/C1=C\n1c(=S)sc2ccccc21	-7.25%	-24.4%	-6.5%	-16.1%	-11.8%	-2.4%
Cc1cnc(-c2ccccc2)o1	8.7%	5.4%	-4.8%	3.9%	0.9%	-12.7%
NC(=O)CCCCCCCC(=O)O	-0.9%	-5.7%	-13.4%	1.45%	-10.6%	-22.9%
O=C1C=CC(=Nc2ccc3c(c2)C(=O)c2cc(F)ccc2-3)O1	-0.35%	-6.7%	9.2%	-2.15%	1.35%	5.3%
NC(N)=N/N=C/c1c(-c2ccc(Cl)cc2)nc2n1CCS2	-36.6%	-51.6%	-18%	-10.9%	-5.05%	-25.2%
COc1ccc2ccccc2c1C1=NC(C)(C)CO1	-6.65%	-18.6%	2.6%	18.5%	-3.8%	-16.6%
CCOC(=O)CCC(NC(=O)c1ccc(Nc2cnc3cc(C(F)(F)F)ccc3n2)cc1)C(=O)OCC (stereo unspecified)	0.1%	-12.8%	-5.85%	19.9%	3.4%	-4.65%
COCc1ccnn1-c1ccccc1C	-5.85%	13.5%	9.3%	-8.45%	5.2%	-6.05%
COc1ccc(-c2oc3ccccc3c(=O)c2O)cc1OC	2.3%	9.9%	16.2%	-10.8%	21.4%	-11.1%
c1ccc(CCCCc2ccc(CCCCc3ccccc3)cc2)cc1	12.2%	-3.55%	-2.45%	-6.35%	-2.2%	6.1%
CCOC(=O)c1c(SCCO)n(-c2ccccc2)c(=S)n(-c2ccccc2)c1=O	-22.7%	-25.2%	-22.7%	1.75%	-13.3%	-19.4%
CCOC(=O)/C(Cc1ccc2c(c1)OCO2)=N\O	-3.05%	-16.1%	-12.9%	-2.25%	2.25%	-1.1%
COc1ccc(C2(C3NCCC4=C3CCCC4)CC2)cc1 (stereo unspecified)	11.9%	-5.75%	32%	-4.1%	-3.7%	23.6%
CCN(CC)c1c(C)c(-c2ccccc2)oc(=O)c1Cl	0.3%	-1.05%	3.7%	11.1%	6.85%	6.95%
COC(=O)C1=CC(O)CCC1c1ccc(OC)cc1 (stereo unspecified)	-6.2%	-10.7%	-13.2%	-5.8%	-5.45%	-19.2%
